Experimental findings from PubChem BioAssay AID372 (MTDP, 2006) are described below.

As usually defined, the inhibition is the share of the control response that was lost under treatment.

In all, about 100,000 compounds went through this assay and about 770 (0.77%) were called active. Only a selection was taken, and actives are over-represented in it overall. Values without a mark were called inactive. Rule as the data show it: active = inhibition above about 50%; inactive = the rest.

For this test, the target named is Gag-Pol polyprotein (Human immunodeficiency virus type 1 group M subtype B (isolate HXB2)) (UniProt P04585). As to the kind of experiment: RNase H inhibition, HIV 1 Gag Pol polyprotein, FRET biochemical assay, screening (AID 372). The note with it: HIV-1 RT RNase H, FRET RNA/DNA substrate fluorescence; at 10 µM; hits give high values.
As for `O=C1NC(=S)N(c2ccc(Br)cc2)C(=O)/C1=C/C=C/c1ccco1`, the inhibition is 16%.

On to `O=C(Nc1ccc2oc(-c3cccc(F)c3)nc2c1)c1cccc(F)c1`, for which the inhibition was 14%.

`COc1ccc(/C=C\C(=O)c2c(-c3ccccc3)c3cc(C)ccc3[nH]c2=O)cc1`: the inhibition was 7%.

Turning to `COc1ccc(C(=O)NC(=S)Nc2ccc([N+](=O)[O-])cc2C)cc1Cl`, the inhibition was 18%.

`Cc1cccc(/C=N/NC(=O)c2cc(O)cc(O)c2)c1`: the inhibition is 0%.

Take `O=C(Nc1ccc2c(c1)C(=O)c1ccccc1C2=O)c1cccc(Cl)c1`: the inhibition is 60% (active).

For the molecule `COc1ccc(C2CC(c3ccc(Cl)cc3)=NN2c2nc(-c3ccc(C)cc3)cs2)cc1OC` (stereo not given), the inhibition is 3%.

As for `CCOc1cc(C=C2C(=O)NC(=O)NC2=O)ccc1OC(=O)c1cccc2ccccc12`, the inhibition was 56% (active).

`COc1cc(/C=N/c2sc3c(c2C#N)CCCC3)cc(Br)c1O`: the inhibition was 15%.

Turning to `Cc1cc(C)cc(OCC(=O)Nc2cc(-c3nc4cc(C)cc(C)c4o3)ccc2C)c1`, the inhibition is 14%.

Take `Cc1ccc(C(=O)c2cccc(C(=O)c3ccc(C)cc3)c2)cc1`: the inhibition was 7%.

Consider `COC(=O)c1ccccc1NC(=O)COc1ccc2ccccc2c1`, for which the inhibition was 38%.

`CCCOc1cc(C)cc2oc(=O)c(Cc3ccccc3)c(C)c12`: the inhibition is 56% (active).

For `COc1ccc(C=NN2CCN(Cc3ccccc3Cl)CC2)c(OC)c1`, the inhibition was 6%.

As to `Cc1nnc(C)n1/N=C/c1ccc(Cl)cc1`, the inhibition is 2%.

Regarding `Cc1cc2nn(-c3ccc(Cl)cc3)nc2cc1NC(=O)c1ccccc1Br`, the inhibition was 52% (active).

Regarding `Cc1ccc2nc(-c3cccc(NC(=O)c4ccc([N+](=O)[O-])cc4)c3)oc2c1`, the inhibition is 54% (active).

Take `COc1ccc(-n2nc3ccc(NC(=O)c4ccc(C)c(C)c4)cc3n2)cc1`: the inhibition is 8%.

Regarding `CCN(CC)S(=O)(=O)c1ccc(Cl)c(C(=O)Nc2ccc(OC)cc2)c1`, the inhibition was 0%.

`Cc1ccc(C(=O)NC(=S)Nc2ccc3oc(-c4ccc(Cl)cc4)nc3c2)cc1C`: the inhibition was 8%.

Regarding `CCc1ccc(-c2nc3cc(NC(=O)COc4ccc([N+](=O)[O-])cc4)ccc3o2)cc1`, the inhibition was 43%.

As for `O=C1c2cccc3c([N+](=O)[O-])ccc(c23)N1c1ccccc1`, the inhibition was 56% (active).

As for `Nc1cccc(C2=Nc3cccc4cccc(c34)N2)c1`, the inhibition was 56% (active).

Consider `COc1cc(Br)ccc1OCC(=O)N=Nc1c(O)n(C)c2c(C)cccc12`, for which the inhibition is 52% (active).

`O=C(COc1ccc(Br)cc1)Nc1ncc(S(=O)(=O)c2ccc([N+](=O)[O-])cc2)s1`: the inhibition is 19%.

In the case of `O=C(COc1ccccc1[N+](=O)[O-])Nc1ccc2oc(-c3cc(Br)ccc3Cl)nc2c1`, the inhibition is 49%.

Regarding `O=C1NC(=O)N(Cc2ccco2)C(=O)/C1=C\c1ccc(-c2ccc(Cl)c([N+](=O)[O-])c2)o1`, the inhibition was 35%.

For the molecule `COc1ccc(C2CC(=O)C3=C(C2)Nc2ccccc2NC3c2c(F)cccc2Cl)cc1` (stereo not given), the inhibition is 24%.

Turning to `CN(C)c1ccc(C(=O)N2CCN(c3ccc(F)cc3)CC2)cc1`, the inhibition is 13%.

`Cc1cc(C)cc(OCCOc2cccc(/C=C3\SC(=S)NC3=O)c2)c1`: the inhibition is 45%.

For the molecule `Cc1cc(C)c2c(=O)[nH]c(SCC(=O)c3ccc(Br)cc3)nc2n1`, the inhibition was 20%.

`COc1cccc(OCCCCOc2ncnc3ccccc23)c1`: the inhibition was 10%.

Take `Cc1ccc([N+](=O)[O-])cc1/C=C1/SC(=S)N(c2cccc(C(F)(F)F)c2)C1=O`: the inhibition was 5%.

For the molecule `COc1cc(NC(=S)NC(=O)c2ccc(Cl)cc2)ccc1NC(=O)c1cc2ccccc2o1`, the inhibition is 54% (active).

Regarding `Cc1cc(/C=N/NC(=O)c2cc(Br)c(O)c(Br)c2)c(C)n1-c1cccc([N+](=O)[O-])c1`, the inhibition was 15%.

As for `COc1cc(-c2csc(/C(C#N)=C/Nc3cccc(F)c3)n2)ccc1O`, the inhibition is 57% (active).

Take `O=C(Nc1ccc(OCc2ccccc2)cc1)c1cccc2ccccc12`: the inhibition was 15%.

`Cc1ccc(-c2n[nH]c(=S)n2/N=C/c2cc(Br)ccc2O)cc1`: the inhibition is 15%.

Turning to `Cc1cc(C)c2oc(-c3ccc(NC(=O)c4cccnc4)cc3O)nc2c1`, the inhibition was 52% (active).

Take `O=C(COC(=O)c1ccc2c(c1)OCCO2)c1ccc(-c2ccccc2)cc1`: the inhibition is 14%.

On to `COc1ccc(-c2csc(/C(C#N)=C\Nc3cccc(C)c3C)n2)cc1OC`, for which the inhibition is 17%.

In the case of `CCOc1ccc(NC(=S)NC(=O)c2ccccc2)c([N+](=O)[O-])c1`, the inhibition is 11%.

Take `Cc1cc(Cl)ccc1OCC(=O)Nc1ccccc1C(N)=O`: the inhibition is 7%.

Consider `COC(=O)C1=C(C)NC(=S)NC1c1cc(Br)ccc1OCc1ccccc1` (stereo not given), for which the inhibition was 11%.

For `COc1cc([N+](=O)[O-])ccc1NC(=S)NC(=O)/C=C/c1ccccc1`, the inhibition is 12%.

For the molecule `O=C(CN(c1cccc(Cl)c1)S(=O)(=O)c1ccccc1)N1CCN(Cc2ccccc2)CC1`, the inhibition is 14%.

Consider `O=C1NC(=S)N/C1=C/c1ccc(-c2ccc([N+](=O)[O-])cc2Cl)o1`, for which the inhibition was 5%.

Turning to `O=C(CSc1nc2ccc(N3C(=O)c4ccccc4C3=O)cc2s1)Nc1ccc(Br)cc1`, the inhibition is 28%.

For `COc1ccc(N2CC(C(=O)N/N=C/c3ccc(OC)c(OC)c3)CC2=O)cc1` (stereo not given), the inhibition was 3%.

For `O=C1OC(c2sc3ccccc3c2Cl)=N/C1=C/c1ccc(F)cc1`, the inhibition is 1%.

Consider `N/C(=C\C(=O)c1ccccc1O)C(F)(F)F`, for which the inhibition is 8%.

On to `COC(=O)C1=C(C(=O)OC)SC(=C2C(=S)C(C)(C)N(C(=O)/C=C/c3ccc(OC)c(OC)c3)c3ccc(C)cc32)S1`, for which the inhibition was 40%.

With `O=C(CNC(=O)c1ccccc1)OCC(=O)c1ccc(Cl)cc1`, the inhibition was 3%.

Turning to `CCOc1ccc(N2C(=O)NC(=O)/C(=C/c3cccc4ccccc34)C2=O)cc1`, the inhibition was 73% (active).

Turning to `O=C(COc1ccc2ccccc2c1)N/N=C/c1ccccc1`, the inhibition was 4%.

As to `O=C(Nc1ccc2oc(-c3cccc(Cl)c3)nc2c1)c1sc2ccccc2c1Cl`, the inhibition is 20%.

Regarding `CCOC(=O)C1=C(C)N=c2s/c(=C\c3ccc(-c4cc(C)c(C)c([N+](=O)[O-])c4)o3)c(=O)n2C1c1ccc2c(c1)OCO2` (stereo not given), the inhibition is 50% (active).

For `O=C(N/N=C/c1ccc(O)c(O)c1)c1cccc(I)c1`, the inhibition was 44%.

For `Cc1ccc(/C=C2\C(=O)NC(=S)N(c3ccc(Br)cc3)C2=O)o1`, the inhibition is 32%.

For `O=C1NC(=O)N(Cc2ccco2)C(=O)/C1=C\c1ccc(-c2ccc([N+](=O)[O-])cc2)o1`, the inhibition is 17%.

`O=C(NC(=S)Nc1cccc(-c2nc3cc(Cl)cc(Cl)c3o2)c1)c1ccccc1Cl`: the inhibition was 19%.

With `C=CCn1c(CSc2nc3ccccc3s2)n[nH]c1=S`, the inhibition was 0%.

Take `CC(=O)c1cccc(NC(=S)NC(=O)c2ccc(C)cc2)c1`: the inhibition is 17%.

In the case of `COCCNC(=O)COc1ccc(Cl)cc1Br`, the inhibition was 14%.

With `Ic1cccc(-c2nc(-c3ccncc3)no2)c1`, the inhibition is 59% (active).

`O=C1C2C3C=CC(C3)C2C(=O)N1/N=C/c1ccccc1I` (stereo not given): the inhibition was 0%.

In the case of `COc1ccc(Br)cc1/C=C1\SC(N2CCOCC2)=NC1=O`, the inhibition is 52% (active).

With `CCOC(=O)c1cccc(Nc2ncnc3ccc(C)cc23)c1`, the inhibition is 0%.

Turning to `COC(=O)c1c(NC(=S)Nc2ccccc2)sc2c1CCCC2`, the inhibition was 59% (active).

As for `CCN(CC)c1ccc2cc(-c3nnc(NCc4ccc(F)cc4)s3)c(=O)oc2c1`, the inhibition was 0%.

Consider `CCOc1cc(/C=C2/C(=O)NN(c3ccc(I)cc3)C2=O)ccc1O`, for which the inhibition is 11%.

On to `N#C/C(=C\c1cccc([N+](=O)[O-])c1)c1nc(-c2cc3cc([N+](=O)[O-])ccc3oc2=O)cs1`, for which the inhibition was 7%.

Take `COc1ccc2oc(=O)c(-c3csc(NC(=O)/C=C\C(=O)O)n3)cc2c1`: the inhibition is 3%.

In the case of `CCc1nnc(NC(=O)CCCOc2ccc(Cl)cc2Cl)s1`, the inhibition was 1%.

`Cc1ccc(C(=O)Nc2cc(-c3nc4ccccc4s3)ccc2Cl)cc1[N+](=O)[O-]`: the inhibition is 39%.

As to `Cc1ccc(-c2n[nH]c(=S)n2N=Cc2ccc(O)c(O)c2)cc1`, the inhibition is 60% (active).

On to `COc1ccc(CSCC(=O)N/N=C/c2ccccc2O)cc1`, for which the inhibition is 14%.

Consider `O=C(N/N=C/c1ccc(O)cc1)c1ccc([N+](=O)[O-])cc1`, for which the inhibition was 0%.

For `Cc1cc(C)cc(OCC(=O)Nc2cccc(-c3nc4ccccc4s3)c2)c1`, the inhibition was 53% (active).

As to `Cc1ccc(C(=O)O)cc1-n1c(C)ccc1C`, the inhibition was 19%.

On to `COC(=O)C1=C(C(=O)OC)SC(=C2C(=S)C(C)(C)N(C(=O)/C=C/c3ccc(OC)c(OC)c3)c3ccc(OC)cc32)S1`, for which the inhibition was 53% (active).

As for `O=C1c2ccccc2C(=O)c2cc(NC(=O)c3coc4ccccc34)ccc21`, the inhibition is 63% (active).

Take `O=C(NNC(=O)c1cccc(C#Cc2ccccc2)c1)c1ccc(Br)cc1`: the inhibition is 46%.

For the molecule `Cc1ccc(NCC(=O)N/N=C\c2c(Br)cc(Br)c(O)c2Br)cc1`, the inhibition was 17%.

Turning to `Cc1ccccc1OCCOc1ccc(Br)cc1/C=C1\SC(N)=NC1=O`, the inhibition was 33%.

`O=C(CSc1nnc(-c2ccccc2)n1-c1ccccc1)N/N=C/C=C/c1ccccc1`: the inhibition was 15%.

As to `COc1ccc(OC)c(S(=O)(=O)n2nnc3ccccc32)c1`, the inhibition is 3%.

With `CC(C)C(=O)NS(=O)(=O)c1ccc(N)cc1`, the inhibition was 5%.

`O=[N+]([O-])c1ccc(Cl)cc1NC(c1ccccc1)c1ccccc1`: the inhibition is 12%.

For `CC1=NN(c2ccc(S(N)(=O)=O)cc2)C(=O)/C1=C\c1ccc(-c2ccc(C(=O)OC(C)C)cc2)o1`, the inhibition is 25%.

As for `COc1cccc(/C=C2/SC(=O)N(CNc3ccc(Br)cc3C)C2=O)c1`, the inhibition is 58% (active).

On to `CCC(=O)Nc1ccc(NC(=S)NC(=O)c2cccc(F)c2)cc1`, for which the inhibition was 11%.

For the molecule `Cc1cc2nc(-c3ccc(Cl)c(NC(=O)c4cc([N+](=O)[O-])ccc4Cl)c3)oc2cc1C`, the inhibition is 8%.

In the case of `C=CCN(CC=C)CCCCOc1cccc(C)c1`, the inhibition is 5%.

In the case of `O=C1NC(=O)N(c2cccc(F)c2)C(=O)/C1=C/c1cccn1-c1ccccc1`, the inhibition is 24%.

For the molecule `COc1cccc(C(=O)NC(=S)Nc2ccc3oc(-c4ccccc4Cl)nc3c2)c1`, the inhibition is 12%.

Regarding `O=C(COc1ccc(/C=N/NS(=O)(=O)c2ccccc2)cc1)Nc1ccc(F)cc1`, the inhibition was 4%.

`COc1ccc(C(=O)N/C(=C\c2ccc(-c3cccc([N+](=O)[O-])c3)o2)C(=O)NCc2ccncc2)cc1`: the inhibition is 0%.

Regarding `O=C(Nc1ccc(S(=O)(=O)N2CCOCC2)cc1)c1ccccc1Cl`, the inhibition was 0%.

As to `COc1cc2ccccc2cc1C(=O)Nc1cccc2ccccc12`, the inhibition is 10%.
